# From PubChem BioAssay (NCATS)
# Values without a mark were called inactive. Calls of active or inactive are those of the source. Calls come from the whole dose curve; as a rule, active = well fitted inhibition curve with a large enough effect; inconclusive = small, poorly fitted or top-dose-only effect; inactive = no such curve, though single readings can be large or run the other way.
# Assay: qHTS assay for measurement of the activity of small molecule inhibitors on Zika virus induced Caspase-3 activity in human astrocytoma cells (AID 1224859);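 note: plate controls were ZIKV-infected untreated cells for no effect and uninfected cells for full effect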
# Settings: SNB-19 ZIKV-induced caspase-3/7, luminescence, 6 h; series mostly up to 45.7 µM
# Summary of the method: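 Luminescence read-out (Caspase-Glo 3/7, 30 min RT) of caspase activity in SNB-19 cells infected 6 h with ZIKV, 2 FFU/cell, after 1 h compound pretreatment; % inhibition from induction normalised to uninfected (0%) and infected (100%) wells.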
SMILES,outcome,"activity change, negative = inhibition"
CCC(CC)(CC(=O)Nc1cccc(/C=C/c2nc(C3CCC3)cs2)c1)C(=O)O,inactive,
CC(C)Cn1cnc2c1c(=O)n(C)c(=O)n2C,inactive,
CN1CCN(CCC(=O)N2c3ccccc3Sc3ccc(C(F)(F)F)cc32)CC1,inactive,
Nc1nc(N)c(-c2ccccc2)s1,inactive,
O=[N+]([O-])c1ccc(/C=N\O)o1,inactive,
CC(C)Cc1ccc(CC(=O)O)cc1,inactive,
O=C(N/N=C/c1ccc([N+](=O)[O-])o1)c1ccc(O)cc1,inactive,
FC1(F)C(F)(F)C(F)(F)C2(F)C(F)(F)C(F)(F)C(F)(F)C(F)(F)C2(F)C1(F)F (stereo not drawn),inactive,
O=C(CCN1CCN2CCCC2C1)N1c2ccccc2Sc2ccc(Cl)cc21 (stereo not drawn),inactive,
N=C(N)N1CCc2ccccc2C1,,-0.144% [at 4.53 µM]
COc1cc([C@H]2Oc3cc([C@H]4Oc5cc(O)cc(O)c5C(=O)[C@@H]4O)ccc3O[C@@H]2CO)ccc1O,inactive,
c1ccc(CC2=NCCN2)cc1,inactive,
OCCOCCN1CCN(C2=Nc3ccccc3Sc3ccccc32)CC1,inactive,
O=C(Nc1ncc([N+](=O)[O-])s1)c1cccs1,inactive,
COc1ccc(CCN(C)CCCN2CCc3cc(OC)c(OC)cc3CC2=O)cc1OC,inactive,
COc1ccc(S(=O)(=O)N2c3ccc(Cl)cc3[C@@](O)(c3ccccc3Cl)[C@H]2C(=O)N2CCC[C@@H]2C(N)=O)cc1OC,inactive,
CCOc1ccccc1OCCN[C@H](C)Cc1ccc(OC)c(S(N)(=O)=O)c1,inactive,
CCc1nn(CCCN2CCN(c3cccc(Cl)c3)CC2)c(=O)n1CCOc1ccccc1,inactive,
